KB-V1 cytotox: qHTS assay for MDR1-selective chemotherapeutics: Primary screen using the drug-selected MDR subline cells KB-V1 | KB-V1 MDR cells viability, CellTiter-Glo, 72 h | Potency, µM (doses to about 46.1 µM), most hits filed as cytotoxic | hit rate 3.4% among 400,000 | AID 1347076, 2019; further: potency means the concentration at half of the fitted maximal effect; on the % scale 0 is the no-effect control and ±100 the full control effect; nearly all actives have a fitted effect of over 60% in size
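Drug-selected KB-V1 cells, grown in DMEM lacking phenol red with 10% FBS, receive compound titrations; after three days at 37 degrees C, surviving cell ATP is quantified by CellTiter-Glo luminescence and responses normalized and curve-fitted.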
SW480 rereplic: A quantitative high throughput screen for small molecules that induce DNA re-replication in SW480 colon adenocarcinoma cells | Potency, µM (highest dose often 46.1 µM), for the others: at the top dose re-replication activation, actives largely listed as activators | hit rate 1.8% among 340,000 | SW480 DNA re-replication, Hoechst DNA content imaging, 48 h | AID 624297, 2012; further: potency means the concentration at half of the fitted maximal effect; % of control where 0% means no effect; nearly all actives have a fitted effect of over 55% in size
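Cells (250 per well) received 23 nL compound or DMSO by pin tool and were kept 48 hr at 37 C, 5% CO2. Nuclei were then stained with Hoechst for 40 min and scanned for DNA content.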
D3 ag: qHTS of D3 Dopamine Receptor Agonist: qHTS. D(3) dopamine receptor (Homo sapiens), P35462. D3R DiscoveRx beta-arrestin cells, luminescence, 90 min. max activation, %. hit rate 0.58% among 410,000; in the data active means max activation above about 30%; further: 0% is about no effect
Target sequence (P35462 whole entry, looked up): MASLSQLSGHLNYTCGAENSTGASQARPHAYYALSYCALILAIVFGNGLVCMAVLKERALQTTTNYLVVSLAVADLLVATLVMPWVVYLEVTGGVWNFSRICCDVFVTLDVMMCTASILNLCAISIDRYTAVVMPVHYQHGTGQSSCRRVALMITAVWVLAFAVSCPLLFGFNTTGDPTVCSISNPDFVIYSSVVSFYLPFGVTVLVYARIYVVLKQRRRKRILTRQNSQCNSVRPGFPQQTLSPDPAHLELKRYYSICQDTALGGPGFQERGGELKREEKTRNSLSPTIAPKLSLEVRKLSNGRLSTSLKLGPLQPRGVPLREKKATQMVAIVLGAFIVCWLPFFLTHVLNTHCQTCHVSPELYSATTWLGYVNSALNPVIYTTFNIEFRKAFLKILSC
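Cells at 1500/well, incubated overnight, then treated with pinned compounds (dopamine as control) for 90 min at 37 degrees C. DiscoveRx reagent added for 30 - 60 minutes at room temperature; luminescence read.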
D3 antag: qHTS of D3 Dopamine Receptor Antagonist: qHTS | D3R cells, DiscoveRx beta-arrestin luminescence, antagonist mode; hits give low values | max response, negative = inhibition, % | hit rate 2.5% among 360,000 | D(3) dopamine receptor (Homo sapiens), P35462; in the data active means max response below about -50%; inconclusive means no clear call, values can overlap the other calls; further: on the % scale 0 is the no-effect control and ±100 the full control effect
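Cells plated overnight at 1500 cells/well, then exposed to library compounds with dopamine controls for 90 minutes at 37 degrees C. DiscoveRx reagent added for 30–60 minutes at room temperature; luminescence read, quantitative HTS format.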
KB-3-1 tox: qHTS assay for MDR1-selective chemotherapeutics: Primary screen using the parental adenocarcinoma cell KB-3-1 | AID 1347075, 2019 | hit rate 1.4% among 400,000 | Potency, µM (doses to about 46.1 µM), actives largely listed as cytotoxic | KB-3-1 viability, CellTiter-Glo ATP luminescence, 72 h; further: potency means the concentration at half of the fitted maximal effect; on the % scale 0 is the no-effect control and ±100 the full control effect; nearly all actives have a fitted effect of over 60% in size
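Cells are dispensed, compounds pinned in, plates held at 37 °C for 72 h, then CellTiter-Glo is added and luminescence read after 10 minutes. Cell line: parental KB-3-1 in phenol-red-free DMEM, 10% FBS.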
MCF10A rereplic: A quantitative high throughput screen for small molecules that induce DNA re-replication in MCF 10a normal breast cells; MCF 10A DNA re-replication, Hoechst nuclear intensity, 48 h; Potency, µM (top dose mostly 46.1 µM), inactives show at the highest dose activity, positive = re-replication, hits mostly activators; hit rate 2.9% among 350,000; further: potency means the concentration at half of the fitted maximal effect; % of control where 0% means no effect; nearly all actives have a fitted effect of over 50% in size
* = called active by the depositor; i = inactive; ? = inconclusive; / = no result given. The list is not random: actives were taken first. Their share in the collection is about 8.9%. Unless noted, the call rests on the fitted dose curve; in most records, active means well fitted curve in the direction sought with a large enough effect; inconclusive means small, poorly fitted or top-dose-only effect, or another doubt; inactive means no such curve, though single readings can be large; an effect the other way counts as inactive or inconclusive.

SMILES	KB-V1 cytotox	SW480 rereplic	D3 ag	D3 antag	KB-3-1 tox	MCF10A rereplic
C=CCc1cccc(/C=N/NC(=O)CNc2ccccc2)c1O	i	13µM*	-11.1	?	i	13.3%
CCOC(=O)c1cc(C)n(CC2CCC(C(=O)Nc3cccc(C(C)=O)c3)CC2)c1C (configuration not stated)	/	/	6.7	/	/	/
COCCNc1oc(-c2cccs2)nc1S(=O)(=O)c1ccc(C)cc1	?	1.4%	-8.0	-3.5	i	-0.9%
NC(=O)c1ccc2c(=O)n3c(-c4cc(Cl)c(N)c(Cl)c4)csc3nc2c1	i	29.9%	20.3	9.1	23.1µM*	?
Oc1cc(OCc2ccccc2)ccc1-c1[nH]ncc1-c1ccccc1	i	0.9%	9.0	?	i	23.1µM*
CCN1CCc2nc(SCC(=O)Nc3ccc(OC)cc3)c(C#N)cc2C1	i	-1.0%	9.4	-70.1*	i	8.7%
CCN(C(=O)CSc1nc2nc(C)cc(C)n2n1)c1cccc(C)c1	23.1µM*	3.9%	7.7	7.3	i	-8.7%
COc1ccc(-c2n(Cc3ccccc3)c3ccccc3[n+]2Cc2ccccc2)cc1	i	?	-3.5	2.5	7.31µM*	3.8%
O=C1O[C@H]2[C@H](O)[C@@H]1OC(O)[C@H]2O (some centres not stated)	/	/	5.2	/	/	/
Cc1ccc(-c2cn3c(n2)sc2cc(C(=O)NC(C)C45CC6CC(CC(C6)C4)C5)ccc23)cc1 (configuration not stated)	i	/	0.1	/	i	/
CCOC(=O)c1ccc(NC(=O)Cn2ncc3c(C)n(Cc4ccccc4F)c(C)c3c2=O)cc1	i	/	7.1	/	i	/
NC(=O)c1ncn([C@@H]2O[C@H](CNCc3ccc(-c4cc(C(F)(F)F)ccc4Cl)o3)[C@@H](O)[C@H]2O)n1	i	1.3%	-70.5	-51.9*	i	-5.6%
CCn1c(CNC(=O)c2ccc(OC)cc2)nnc1SCC(=O)Nc1cccc(C)c1C	i	/	-10.0	/	i	/
Cc1ccc(-n2c3nc(=O)[nH]c(=O)c-3cc3c(C)nn(-c4ccccc4)c32)cc1Cl	i	/	-0.6	/	?	/
O=c1[nH]c2ccccc2nc1-c1nnnn1C1CCCC1	i	/	-9.0	0.0	i	/
CCOC(=O)N1CCN(C(=O)c2ccc(Oc3ccc([N+](=O)[O-])cc3)cc2)CC1	7.31µM*	3.0%	1.0	-4.0	i	-2.4%
O=C(CCC(=O)Nc1ccccc1)NNC(=O)CCc1ccccc1	i	-14.6%	-1.8	8.2	i	-1.3%
O=C(NCc1ccc(Cl)cc1)c1ccc(OCC2CCCO2)cc1 (configuration not stated)	16.4µM*	-2.1%	4.0	1.0	i	7.0%
COc1cccc(C(=O)C2CN(c3ccccc3)CC2c2ccc(Cl)cc2)c1 (configuration not stated)	16.4µM*	?	-8.9	-14.3	i	25.9%
Cc1ccc(CNC(=O)c2cc(-c3ccccc3)n(Cc3cc(C)no3)n2)cc1	i	-9.9%	6.6	16.8	i	-2.0%
CC(C)c1ccc(N2C(=O)CSC23C(=O)N(Cc2ccccc2F)c2ccccc23)cc1 (configuration not stated)	?	/	-17.8	/	?	/
COCCN(CC1CCCN(C2Cc3ccccc3C2)C1)C(=O)c1ccc(C(C)=O)cc1 (configuration not stated)	i	0.316µM*	-17.9	-21.2	i	?
O=c1c2c(nc3c(-c4cccc5ccccc45)c[nH]n13)CCC2	i	-6.0%	-1.2	?	i	11.2µM*
CCOC(=O)C1=C(N)n2c(s/c(=C\c3ccco3)c2=O)=C(C(=O)OCC)C1c1ccco1 (configuration not stated)	4.61µM*	?	-8.1	-9.7	16.4µM*	5.8µM*
Cc1ccc(Cn2cc3c(n2)-c2c(oc(C(=O)Nc4ccc(F)cc4F)c2C)CC3)cc1	/	/	0.6	/	/	/
Cc1ccc(S(=O)(=O)CC(=O)Nc2ccc(S(=O)(=O)Nc3onc(C)c3C)cc2)cc1	i	10.3µM*	-3.0	7.0	i	-1.5%
CC(Oc1ccccc1F)C(=O)Nc1ccc2ccccc2c1 (configuration not stated)	?	1.0%	0.6	4.8	11.6µM*	?

Screening data from PubChem BioAssay.
